The record followed here is PubChem BioAssay (NCATS).

Assay [1] can be described thus: Quantitative High-Throughput drug screen in 47 multiple myeloma cell lines against the NCATS MIPE library collection: KMS28PE_JCRB cell viability assay (AID 1918983). Further: nearly all actives have a fitted effect of over 35% in size. The essentials:
(§1)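 500 cells/well; MIPE 4.0 drugs pin-transferred; 48 h, 37C, 5% CO2. CellTiter-Glo, 5 min RT, luminescence. Controls: DMSO 100%, media 0%.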

Assay [2] can be described thus: Quantitative High-Throughput drug screen in 47 multiple myeloma cell lines against the NCATS MIPE library collection: L363_DSMZ cell viability assay (AID 1918984). Further: nearly all actives have a fitted effect of over 40% in size. The method in brief:
as §1

A short description of assay [3]: Quantitative High-Throughput drug screen in 47 multiple myeloma cell lines against the NCATS MIPE library collection: OCIMY7_PLB cell viability assay (AID 1918987). Further: nearly all actives have a fitted effect of over 65% in size. Particulars: OCI-MY7 myeloma viability, CellTiter-Glo ATP, 48 h; viability (% of DMSO): at 45.8 µM (top of the series). The method in brief: as §1
On the technique in general: Cellular ATP, detected with luciferase, serves as a proxy for viable cell number.

Assay [4] can be described thus: Quantitative High-Throughput drug screen in 47 multiple myeloma cell lines against the NCATS MIPE library collection: OCIMY5_PLB cell viability assay (AID 1918988). Further: nearly all actives have a fitted effect of over 65% in size. The essentials: as §1
Assay [5] can be described thus: Quantitative High-Throughput drug screen in 47 multiple myeloma cell lines against the NCATS MIPE library collection: OPM1_PLB cell viability assay (AID 1918989). Further: nearly all actives have a fitted effect of over 40% in size. The method in brief:
as §1

Assay [6] is described as follows: Quantitative High-Throughput drug screen in 47 multiple myeloma cell lines against the NCATS MIPE library collection: SKMM1_PLB cell viability assay (AID 1919863). Further: nearly all actives have a fitted effect of over 35% in size. Particulars: SKMM1 myeloma viability, CellTiter-Glo ATP, 48 h; viability: hits give low values. The essentials:
as §1

Assay [7] is described as follows: Quantitative High-Throughput drug screen in 47 multiple myeloma cell lines against the NCATS MIPE library collection: XG6_PLB cell viability assay (AID 1919865). Further: nearly all actives have a fitted effect of over 40% in size. The essentials:
as §1

Assay [8] in a line: Quantitative High-Throughput drug screen in 47 multiple myeloma cell lines against the NCATS MIPE library collection: U266_ATCC cell viability assay (AID 1919864). Further: nearly all actives have a fitted effect of over 35% in size. The essentials: as §1
Assay [9] is described as follows: Quantitative High-Throughput drug screen in 47 multiple myeloma cell lines against the NCATS MIPE library collection: KMS34_JCRB cell viability assay (AID 1918985). Further: nearly all actives have a fitted effect of over 40% in size. The method in brief: as §1

Results filed as inconclusive are left out. Values without a mark were called inactive. Active and inactive are the calls of the source. The call rests on the fitted dose curve; in most records, active means well fitted cell-killing curve with a large enough effect; inconclusive means small, poorly fitted or top-dose-only effect, or effect the other way; inactive means no such curve, though single readings can be large or run the other way.
Potency means the concentration at half of the fitted maximal effect.

For the molecule `N#Cc1c(NC(=O)c2cccc3ccccc23)sc2c1CCCC2`, the Potency is 469 nM (active) in assay [1]; 296 nM (active) in assay [2]; 187 nM (active) in [3]; 187 nM (active) in assay [4]; 469 nM (active) in assay [5]; 526 nM (active) in [6]. In addition, the Potency in assay [7] was 148 nM (active).

As to `O=C(CCCCCCC(=O)Nc1cccnc1)NO`, the Potency was 4180 nM (active) in assay [1]; 5900 nM (active) in assay [2]; 3320 nM (active) in [4]; 4180 nM (active) in assay [5]; 5900 nM (active) in assay [6]; 4690 nM (active) in assay [8]. Moreover, in [7], the Potency was 11800 nM (active).

On to `CCc1nc(-c2cccc(C)c2)c(-c2ccnc(NC(=O)c3ccccc3)c2)s1`, for which the results for the Potency in assay [1], in assay [4] and in assay [5] were 20900 nM (active), 16600 nM (active) and 13200 nM (active), respectively. Besides, the Potency result in [2] was “inactive”.

As to `CC(=O)OCC(=O)[C@@]12N=C(C)O[C@H]1C[C@H]1[C@@H]3CCC4=CC(=O)C=C[C@]4(C)[C@@H]3[C@@H](O)C[C@@]12C`, the Potency result in assay [1], in [9] and in assay [5] was “inactive” throughout.

Regarding `COc1cccc2c1C(=O)c1c(O)c3c(c(O)c1C2=O)C[C@@](O)(C(=O)CO)C[C@@H]3O[C@H]1C[C@H](N)[C@H](OC2CCCCO2)[C@H](C)O1` (some centres undefined), the Potency in assay [1] was 2640 nM (active); in [4] it was 2090 nM (active); in assay [5], 16600 nM (active); in [6], 2640 nM (active); in assay [8] it was 2350 nM (active); in [7], 662 nM (active). For the same molecule, the Potency entry in [2] is “inactive”.

Turning to `COc1cc([C@@H]2c3cc4c(cc3[C@@H](O[C@@H]3O[C@@H]5CO[C@@H](c6cccs6)O[C@@H]5[C@H](O)[C@@H]3O)[C@H]3COC(=O)[C@H]23)OCO4)cc(OC)c1O`, the Potency is 2640 nM (active) in assay [1]; 833 nM (active) in assay [2]; 1660 nM (active) in [4]; 1180 nM (active) in [5]; 5260 nM (active) in assay [6]; 14800 nM (active) in assay [8]. In addition, the Potency in assay [7] is 46.9 nM (active).

Consider `CCN(CC)CCCCNc1ncc2c(n1)N(C)C(=O)N(c1c(Cl)c(OC)cc(OC)c1Cl)C2`, for which the Potency is 10500 nM (active) in [1]; 14800 nM (active) in [4]; 833 nM (active) in [5]; 18700 nM (active) in [8]; 23500 nM (active) in assay [7]. In assay [2], the Potency entry was “inactive”.

For `C=C(C)[C@@H]1CC[C@]2(C)CC[C@]3(C)[C@H](CC[C@@H]4[C@@]5(C)CC[C@H](O)C(C)(C)[C@H]5CC[C@]43C)[C@@H]12`, the Potency entry in assay [1], in [9], in assay [4], in assay [5] and in assay [7] was “inactive” each time.

As to `C[C@H]1[C@@H](OC(=O)CCC(=O)O)O[C@@H]2O[C@@]3(C)CC[C@@H]4[C@H](C)CC[C@@H]1[C@@]24OO3`, the Potency is 5260 nM (active) in assay [1]; 1320 nM (active) in assay [9]; 833 nM (active) in [3]; 4690 nM (active) in assay [4]; 2960 nM (active) in assay [5]; 4690 nM (active) in assay [6]. Further, the figures for the Potency in assay [8] and in assay [7] were 16600 nM (active) and 4690 nM (active), respectively.

On to `Cc1cc(Nc2ncc3c(n2)N(C)C(=O)N(c2cc(NC(=O)c4cccc(C(F)(F)F)c4)ccc2C)C3)n(C)n1`, for which the Potency is 1320 nM (active) in [1]; 1320 nM (active) in assay [2]; 526 nM (active) in assay [3]; 935 nM (active) in [4]; 235 nM (active) in assay [5]; 1320 nM (active) in [8]. The Potency in assay [7] was 935 nM (active).

With `Cc1cn([C@@H]2O[C@H](CO)[C@@H](O)[C@H]2F)c(=O)[nH]c1=O`, the Potency result in [1], in [9] and in [5] was “inactive” each time.

The term viability denotes a read-out of living cells in per cent, often relative to untreated cells. With `O=C(NNC(=O)c1ccc(CNS(=O)(=O)c2ccc(F)c(Cl)c2)cc1)c1ccccc1`, the Potency entry in assay [1], in assay [9], in assay [4], in [8] and in [7] was “inactive” throughout. Besides, in assay [6], the viability was 126%.

Regarding `Cc1ccc(O)c(C(CCN(C(C)C)C(C)C)c2ccccc2)c1` (centres undefined), the Potency result in [1], in [2], in assay [3], in [4], in [5] and in [8] was “inactive” each time.

Turning to `CN1CCc2c(c3ccccc3n2Cc2ccc(C(=O)NO)cc2)C1`, the Potency in [1] was 18700 nM (active); in [9], 16600 nM (active); in assay [3], 9350 nM (active); in assay [4], 18700 nM (active); in [5], 16600 nM (active); in [7], 8330 nM (active).

On to `C#Cc1cccc(Nc2ncnc3cc(OCCOC)c(OCCO)cc23)c1`, for which the Potency in assay [1] was 18700 nM (active); in [2] it was 372 nM (active); in assay [3] it was 1870 nM (active); in assay [4], 3320 nM (active); in assay [5], 13200 nM (active); in [8] it was 16600 nM (active).

In the case of `Cc1cnc(NC(=O)Nc2cc(Br)c(C)cc2OC[C@@H]2CNCCO2)cn1`, the Potency in assay [1] was 13200 nM (active); in assay [9] it was 3320 nM (active); in assay [4], 1480 nM (active); in assay [5], 526 nM (active); in assay [7] it was 743 nM (active).

For the molecule `CS[C@H]1SC[C@@H]2C(=O)N(C)[C@H](C(C)C)C(=O)OC[C@H](NC(=O)c3cnc4ccccc4n3)C(=O)N[C@H](C)C(=O)N(C)[C@@H]1C(=O)N(C)[C@H](C(C)C)C(=O)OC[C@H](NC(=O)c1cnc3ccccc3n1)C(=O)N[C@H](C)C(=O)N2C`, the Potency in assay [1] is 3 nM (active); in assay [9] it was 4.7 nM (active); in assay [3], 41.8 nM (active); in assay [4], 2.1 nM (active); in assay [8], 6.6 nM (active); in assay [7], 1 nM (active).
